# Experimental data taken from article PMC7862700, “An all-to-all approach to the identification of sequence-specific readers for epigenetic DNA modifications on cytosine”.
# Key:
# Assay in all cases: DAPPL (digital affinity profiling via proximity ligation, sequencing); 10 mM Tris-HCl pH 7.5, 50 mM NaCl, 1 mM DTT, 4% glycerol, room temperature, 30 min; GST-TFs on glutathione beads, 16-mer random dsDNA library, 0.1% formaldehyde crosslink after washing; high values mean tight binding
# Details in all cases: protein: recombinant; tags: N-terminal GST; dsDNA, one strand shown
# [1] = target: T1, FLI1 (Homo sapiens, UniProt Q01543 1-452)
# T1 sequence: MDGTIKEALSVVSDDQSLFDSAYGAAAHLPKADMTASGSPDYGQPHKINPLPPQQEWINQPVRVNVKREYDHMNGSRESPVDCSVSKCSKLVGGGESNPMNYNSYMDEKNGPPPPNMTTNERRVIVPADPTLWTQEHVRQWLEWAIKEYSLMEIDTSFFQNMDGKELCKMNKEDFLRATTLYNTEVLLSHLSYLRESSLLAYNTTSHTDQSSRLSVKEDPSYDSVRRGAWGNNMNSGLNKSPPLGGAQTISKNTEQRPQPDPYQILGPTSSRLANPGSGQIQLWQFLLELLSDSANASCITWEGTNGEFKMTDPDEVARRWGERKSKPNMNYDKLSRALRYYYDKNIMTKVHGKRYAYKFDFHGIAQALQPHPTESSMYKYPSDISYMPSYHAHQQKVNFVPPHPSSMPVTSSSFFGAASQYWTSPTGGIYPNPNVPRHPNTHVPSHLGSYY
# Procedure, shortened: (§1)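 Pools were built from human transcription factors expressed in yeast as GST fusions, captured on glutathione beads and DNA-barcoded, along with a tag-only sample. Incubation with 200 nmole of a 16-mer random double-stranded DNA library lasted 30 min at room temperature in Tris/NaCl/DTT/glycerol buffer, and was followed by washing, 0.1% formaldehyde crosslinking, proximity ligation, PCR amplification and Illumina NextSeq500 sequencing. Binding signal is the quotient of each hexamer's read frequency for a factor and its frequency for the tag-only sample.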
# [2] = target: T2, ELK1 (Homo sapiens, UniProt P19419 1-428)
# T2 sequence: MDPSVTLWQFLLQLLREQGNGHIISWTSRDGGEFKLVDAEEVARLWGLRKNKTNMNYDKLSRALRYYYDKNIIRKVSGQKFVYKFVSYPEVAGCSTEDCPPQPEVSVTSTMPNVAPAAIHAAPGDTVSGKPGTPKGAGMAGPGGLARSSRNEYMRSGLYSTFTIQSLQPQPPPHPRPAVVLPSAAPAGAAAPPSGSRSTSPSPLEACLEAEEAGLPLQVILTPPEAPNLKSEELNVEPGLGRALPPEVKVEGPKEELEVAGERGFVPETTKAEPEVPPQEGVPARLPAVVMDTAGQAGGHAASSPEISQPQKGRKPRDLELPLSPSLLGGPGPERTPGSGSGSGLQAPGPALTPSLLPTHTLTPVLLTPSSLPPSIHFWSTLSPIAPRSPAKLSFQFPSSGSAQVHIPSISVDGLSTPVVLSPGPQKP
# Procedure, shortened: as §1
# [3] = target: T3, GABPA (Homo sapiens, UniProt Q06546 1-454)
# T3 sequence: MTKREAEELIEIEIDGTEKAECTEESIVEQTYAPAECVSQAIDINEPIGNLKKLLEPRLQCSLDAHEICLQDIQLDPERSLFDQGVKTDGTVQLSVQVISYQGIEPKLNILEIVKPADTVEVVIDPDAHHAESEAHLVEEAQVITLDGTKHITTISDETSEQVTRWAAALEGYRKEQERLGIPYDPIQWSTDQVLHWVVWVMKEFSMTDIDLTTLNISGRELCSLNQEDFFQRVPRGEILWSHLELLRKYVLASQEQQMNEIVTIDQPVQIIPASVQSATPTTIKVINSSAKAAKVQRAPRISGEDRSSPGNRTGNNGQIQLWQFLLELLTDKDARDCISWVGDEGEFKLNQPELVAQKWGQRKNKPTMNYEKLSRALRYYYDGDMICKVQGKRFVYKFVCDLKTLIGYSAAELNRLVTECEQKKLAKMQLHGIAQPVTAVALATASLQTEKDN
# Procedure, shortened: as §1
# [4] = target: T4, ERG (Homo sapiens, UniProt P11308 1-479)
# T4 sequence: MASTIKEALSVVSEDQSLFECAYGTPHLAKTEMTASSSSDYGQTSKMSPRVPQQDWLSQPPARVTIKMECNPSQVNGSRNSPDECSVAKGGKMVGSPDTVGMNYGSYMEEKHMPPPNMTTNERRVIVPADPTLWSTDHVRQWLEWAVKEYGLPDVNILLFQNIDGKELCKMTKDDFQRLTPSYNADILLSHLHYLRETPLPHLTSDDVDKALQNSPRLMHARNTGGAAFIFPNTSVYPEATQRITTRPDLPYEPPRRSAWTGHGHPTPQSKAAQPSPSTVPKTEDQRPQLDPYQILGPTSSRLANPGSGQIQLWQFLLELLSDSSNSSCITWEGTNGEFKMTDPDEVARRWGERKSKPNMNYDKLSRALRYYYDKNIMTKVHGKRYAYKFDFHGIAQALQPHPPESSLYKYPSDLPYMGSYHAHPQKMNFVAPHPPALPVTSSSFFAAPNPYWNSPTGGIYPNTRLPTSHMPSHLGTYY
# Procedure, shortened: as §1
# [5] = target: ELF1 (Homo sapiens, UniProt P32519 1-619)
# Sequence of ELF1 (P32519 whole entry): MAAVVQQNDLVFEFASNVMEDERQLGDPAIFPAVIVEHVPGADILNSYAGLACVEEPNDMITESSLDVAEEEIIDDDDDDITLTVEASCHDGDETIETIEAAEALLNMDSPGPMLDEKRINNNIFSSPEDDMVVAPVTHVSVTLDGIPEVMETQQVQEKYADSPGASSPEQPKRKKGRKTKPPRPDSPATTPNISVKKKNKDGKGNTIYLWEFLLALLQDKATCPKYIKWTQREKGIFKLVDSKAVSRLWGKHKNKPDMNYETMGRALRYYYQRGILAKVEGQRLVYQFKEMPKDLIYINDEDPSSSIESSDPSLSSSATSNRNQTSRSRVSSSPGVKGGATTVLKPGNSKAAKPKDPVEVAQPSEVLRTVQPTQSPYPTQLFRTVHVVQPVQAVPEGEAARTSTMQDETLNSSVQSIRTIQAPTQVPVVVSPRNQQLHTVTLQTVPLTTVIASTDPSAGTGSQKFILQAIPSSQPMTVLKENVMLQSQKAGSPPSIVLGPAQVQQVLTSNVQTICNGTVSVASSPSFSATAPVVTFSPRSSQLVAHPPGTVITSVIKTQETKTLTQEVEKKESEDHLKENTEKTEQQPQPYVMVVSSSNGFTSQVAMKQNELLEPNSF
# Procedure, shortened: as §1
# [6] = target: T5, EHF (Homo sapiens, UniProt Q9NZC4 1-300)
# T5 sequence: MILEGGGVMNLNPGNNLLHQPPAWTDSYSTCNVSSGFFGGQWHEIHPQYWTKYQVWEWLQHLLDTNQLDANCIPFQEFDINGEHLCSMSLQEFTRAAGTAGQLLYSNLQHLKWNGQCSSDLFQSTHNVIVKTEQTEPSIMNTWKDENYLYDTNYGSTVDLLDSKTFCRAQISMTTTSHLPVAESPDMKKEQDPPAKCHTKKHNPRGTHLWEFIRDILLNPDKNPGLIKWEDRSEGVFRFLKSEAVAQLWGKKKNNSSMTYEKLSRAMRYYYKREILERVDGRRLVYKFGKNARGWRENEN
# Procedure, shortened: as §1
# [7] = target: SPI1 (Homo sapiens, UniProt P17947 1-270)
# Procedure, shortened: as §1
# [8] = target: SPIB (Homo sapiens, UniProt Q01892 1-262)
# Sequence of SPIB (Q01892 whole entry): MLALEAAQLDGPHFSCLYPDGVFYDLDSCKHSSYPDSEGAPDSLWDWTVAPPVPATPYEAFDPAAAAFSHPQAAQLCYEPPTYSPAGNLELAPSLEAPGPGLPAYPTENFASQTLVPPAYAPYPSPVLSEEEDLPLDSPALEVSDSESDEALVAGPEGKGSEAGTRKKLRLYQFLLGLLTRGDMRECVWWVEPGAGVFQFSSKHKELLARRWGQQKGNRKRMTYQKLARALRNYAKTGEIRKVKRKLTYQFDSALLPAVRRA
# Procedure, shortened: as §1
# [9] = target: T6, ELK3 (Homo sapiens, UniProt P41970 1-407)
# T6 sequence: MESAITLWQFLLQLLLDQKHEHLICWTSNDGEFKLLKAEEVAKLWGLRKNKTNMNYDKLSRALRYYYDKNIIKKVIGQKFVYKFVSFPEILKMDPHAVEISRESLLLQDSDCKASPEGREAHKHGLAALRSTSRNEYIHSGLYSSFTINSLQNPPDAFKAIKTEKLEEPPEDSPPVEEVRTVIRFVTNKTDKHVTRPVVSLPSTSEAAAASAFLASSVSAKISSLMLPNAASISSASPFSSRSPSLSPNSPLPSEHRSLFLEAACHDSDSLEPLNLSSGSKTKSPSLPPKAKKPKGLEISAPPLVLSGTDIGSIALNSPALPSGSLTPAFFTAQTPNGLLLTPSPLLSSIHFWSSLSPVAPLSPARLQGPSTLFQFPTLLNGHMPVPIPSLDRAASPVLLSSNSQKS
# Procedure, shortened: as §1
# [10] = target: T7, FEV (Homo sapiens, UniProt Q99581 1-238)
# T7 sequence: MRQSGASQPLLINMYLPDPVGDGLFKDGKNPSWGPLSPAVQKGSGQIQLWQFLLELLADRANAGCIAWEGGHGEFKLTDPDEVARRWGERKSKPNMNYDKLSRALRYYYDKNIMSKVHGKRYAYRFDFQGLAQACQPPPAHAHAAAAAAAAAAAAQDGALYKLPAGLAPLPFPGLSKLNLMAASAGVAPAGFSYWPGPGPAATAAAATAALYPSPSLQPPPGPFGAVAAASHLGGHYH
# Procedure, shortened: as §1
# [11] = target: ETV5 (Homo sapiens, UniProt P41161 1-510)
# Sequence of ETV5 (P41161 whole entry): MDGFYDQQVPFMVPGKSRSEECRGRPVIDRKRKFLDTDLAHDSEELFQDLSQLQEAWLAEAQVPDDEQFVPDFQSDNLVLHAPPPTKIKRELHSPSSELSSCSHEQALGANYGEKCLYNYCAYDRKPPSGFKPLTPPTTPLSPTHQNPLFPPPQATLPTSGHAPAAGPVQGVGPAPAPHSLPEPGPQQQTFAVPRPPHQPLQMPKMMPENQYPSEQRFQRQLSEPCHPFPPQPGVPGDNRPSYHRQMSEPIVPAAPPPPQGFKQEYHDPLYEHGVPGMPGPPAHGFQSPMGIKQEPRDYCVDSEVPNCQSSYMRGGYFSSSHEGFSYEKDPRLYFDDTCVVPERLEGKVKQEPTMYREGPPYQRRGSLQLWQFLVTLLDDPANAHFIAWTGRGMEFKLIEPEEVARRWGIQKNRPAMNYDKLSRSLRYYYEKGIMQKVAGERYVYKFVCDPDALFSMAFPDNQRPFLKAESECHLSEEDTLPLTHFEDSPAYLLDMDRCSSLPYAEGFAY
# Procedure, shortened: as §1
# [12] = target: T8, SPIC (Homo sapiens, UniProt Q8N5J4 1-248)
# T8 sequence: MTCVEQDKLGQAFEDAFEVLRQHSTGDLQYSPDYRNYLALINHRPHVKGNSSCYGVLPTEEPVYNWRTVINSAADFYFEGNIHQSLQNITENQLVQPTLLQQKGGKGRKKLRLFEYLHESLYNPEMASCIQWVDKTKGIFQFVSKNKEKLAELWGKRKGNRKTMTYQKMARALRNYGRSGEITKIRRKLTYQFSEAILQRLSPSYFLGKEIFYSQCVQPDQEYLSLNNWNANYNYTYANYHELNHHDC
# Procedure, shortened: as §1
# [13] = target: ELF4 (Homo sapiens, UniProt Q99607 1-663)
# Sequence of ELF4 (Q99607 whole entry): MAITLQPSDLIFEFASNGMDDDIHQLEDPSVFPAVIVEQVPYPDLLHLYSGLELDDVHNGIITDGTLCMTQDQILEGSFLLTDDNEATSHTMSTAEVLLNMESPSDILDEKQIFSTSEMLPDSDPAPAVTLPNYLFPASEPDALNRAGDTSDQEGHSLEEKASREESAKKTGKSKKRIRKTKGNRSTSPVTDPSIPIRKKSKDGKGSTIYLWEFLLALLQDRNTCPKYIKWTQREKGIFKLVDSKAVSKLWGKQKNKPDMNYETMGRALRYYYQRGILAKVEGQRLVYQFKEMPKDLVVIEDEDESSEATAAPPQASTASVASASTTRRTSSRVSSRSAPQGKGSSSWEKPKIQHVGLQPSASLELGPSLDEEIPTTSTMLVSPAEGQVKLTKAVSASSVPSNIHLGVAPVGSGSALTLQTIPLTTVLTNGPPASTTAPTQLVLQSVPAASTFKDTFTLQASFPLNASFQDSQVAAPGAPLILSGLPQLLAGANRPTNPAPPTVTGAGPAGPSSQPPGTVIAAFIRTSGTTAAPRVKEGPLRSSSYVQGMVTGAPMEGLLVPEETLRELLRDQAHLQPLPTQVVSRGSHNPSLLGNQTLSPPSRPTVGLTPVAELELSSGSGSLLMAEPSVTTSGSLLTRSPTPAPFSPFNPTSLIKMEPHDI
# Procedure, shortened: as §1
# [14] = target: T9, ELK4 (Homo sapiens, UniProt P28324-2 1-405)
# T9 sequence: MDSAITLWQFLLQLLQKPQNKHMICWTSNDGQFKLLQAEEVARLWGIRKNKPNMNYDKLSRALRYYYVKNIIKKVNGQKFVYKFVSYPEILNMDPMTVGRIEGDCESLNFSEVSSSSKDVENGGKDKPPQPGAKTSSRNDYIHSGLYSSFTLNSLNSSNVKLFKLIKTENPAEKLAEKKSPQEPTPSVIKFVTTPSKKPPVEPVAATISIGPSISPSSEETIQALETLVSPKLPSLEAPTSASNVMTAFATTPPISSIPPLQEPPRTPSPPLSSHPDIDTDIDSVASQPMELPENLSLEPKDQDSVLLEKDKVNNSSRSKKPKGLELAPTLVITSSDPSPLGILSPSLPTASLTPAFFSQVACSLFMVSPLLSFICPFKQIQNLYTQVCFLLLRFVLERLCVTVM
# Procedure, shortened: as §1
# [15] = target: T10, ETV2 (Homo sapiens, UniProt O00321 1-342)
# T10 sequence: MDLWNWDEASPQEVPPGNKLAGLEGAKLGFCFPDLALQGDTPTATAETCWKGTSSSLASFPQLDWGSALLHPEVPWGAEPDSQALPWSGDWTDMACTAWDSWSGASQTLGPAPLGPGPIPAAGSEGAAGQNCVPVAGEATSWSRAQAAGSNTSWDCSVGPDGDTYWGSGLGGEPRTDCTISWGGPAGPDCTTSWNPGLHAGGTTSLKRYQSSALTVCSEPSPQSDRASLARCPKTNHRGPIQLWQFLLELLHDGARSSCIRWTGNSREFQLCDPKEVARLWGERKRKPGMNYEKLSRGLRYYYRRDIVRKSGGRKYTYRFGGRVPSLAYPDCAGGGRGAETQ
# Procedure, shortened: as §1
# [16] = target: T11, ELF3 (Homo sapiens, UniProt P78545 1-371)
# T11 sequence: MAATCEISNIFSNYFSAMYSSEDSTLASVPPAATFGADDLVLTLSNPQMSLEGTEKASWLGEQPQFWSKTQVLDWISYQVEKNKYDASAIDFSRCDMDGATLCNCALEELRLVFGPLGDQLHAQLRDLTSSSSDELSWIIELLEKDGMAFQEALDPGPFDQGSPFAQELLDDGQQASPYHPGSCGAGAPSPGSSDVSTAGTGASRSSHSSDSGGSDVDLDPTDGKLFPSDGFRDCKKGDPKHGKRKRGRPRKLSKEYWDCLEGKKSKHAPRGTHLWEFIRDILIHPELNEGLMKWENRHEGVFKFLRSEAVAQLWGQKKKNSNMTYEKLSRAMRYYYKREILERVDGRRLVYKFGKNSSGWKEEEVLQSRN
# Procedure, shortened: as §1
# [17] = target: ETV1 (Homo sapiens, UniProt P50549 1-477)
# Sequence of ETV1 (P50549 whole entry): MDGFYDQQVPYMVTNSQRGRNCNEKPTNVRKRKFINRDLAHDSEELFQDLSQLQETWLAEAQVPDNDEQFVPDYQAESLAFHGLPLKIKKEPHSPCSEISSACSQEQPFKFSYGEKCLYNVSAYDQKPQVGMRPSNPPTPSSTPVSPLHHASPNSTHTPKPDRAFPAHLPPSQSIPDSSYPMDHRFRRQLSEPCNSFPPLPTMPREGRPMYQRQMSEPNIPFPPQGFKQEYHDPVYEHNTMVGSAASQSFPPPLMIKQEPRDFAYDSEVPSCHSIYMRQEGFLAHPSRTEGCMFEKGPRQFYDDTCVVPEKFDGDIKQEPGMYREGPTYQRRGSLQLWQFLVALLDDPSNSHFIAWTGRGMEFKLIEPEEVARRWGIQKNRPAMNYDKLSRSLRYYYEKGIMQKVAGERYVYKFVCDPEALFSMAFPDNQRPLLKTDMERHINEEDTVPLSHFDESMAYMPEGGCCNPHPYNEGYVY
# Procedure, shortened: as §1
sequence,measurement,setting,value
CCCGGC,binding signal,[1],"1.15 fold enrichment (6-mer frequency, TF over GST control)"
same,binding signal,[2],"1.25 fold enrichment (6-mer frequency, TF over GST control)"
same,binding signal,[3],"1.1 fold enrichment (6-mer frequency, TF over GST control)"
same,binding signal,[4],"1.15 fold enrichment (6-mer frequency, TF over GST control)"
same,binding signal,[5],"1.17 fold enrichment (6-mer frequency, TF over GST control)"
same,binding signal,[6],"1.06 fold enrichment (6-mer frequency, TF over GST control)"
same,binding signal,[7],"1.13 fold enrichment (6-mer frequency, TF over GST control)"
same,binding signal,[8],"1.13 fold enrichment (6-mer frequency, TF over GST control)"
same,binding signal,[9],"1.22 fold enrichment (6-mer frequency, TF over GST control)"
same,binding signal,[10],"1.16 fold enrichment (6-mer frequency, TF over GST control)"
same,binding signal,[11],"1.15 fold enrichment (6-mer frequency, TF over GST control)"
same,binding signal,[12],"1.11 fold enrichment (6-mer frequency, TF over GST control)"
same,binding signal,[13],"1.19 fold enrichment (6-mer frequency, TF over GST control)"
same,binding signal,[14],"1.27 fold enrichment (6-mer frequency, TF over GST control)"
same,binding signal,[15],"1.07 fold enrichment (6-mer frequency, TF over GST control)"
same,binding signal,[16],"1.01 fold enrichment (6-mer frequency, TF over GST control)"
same,binding signal,[17],"1.19 fold enrichment (6-mer frequency, TF over GST control)"
